Assay results reported in the supplement of paper PMC8975748.
Counter-ions that a name gives are not always drawn. ± gives the standard deviation of the averaged measurements.

Columns and labels:
[1] = tested on: Saccharomyces cerevisiae BY4741 SeMeCo community; assay: mean cell size (pixel area) (pixels); higher = larger cells; details: 10 µM; 24 h; SM minimal medium
Method in brief: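 A Saccharomyces cerevisiae BY4741 community carrying four plasmids, each with a fluorescent marker and each complementing one auxotrophy, was exposed for 24 h to drug at a final 10 µM in SM medium in acoustically predosed 384-well plates. The overnight preculture (OD600 = 1.0) was diluted to OD600 = 0.3 before 70 µl was added per well. Cells were then fixed with paraformaldehyde, imaged by automated confocal microscopy and analysed in Harmony to derive mean cell pixel area per well, averaged over 3 replicates. Same SeMeCo high-content imaging drug screen: Selleck FDA-approved drugs at 10 µM, 24 h in SM medium, 384-well plates, 3 replicates.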

[2] = tested on: Saccharomyces cerevisiae BY4741 SeMeCo community; assay: z-score of prototroph abundance vs DMSO median; higher = larger share of this subpopulation than in DMSO controls; details: 10 µM; 24 h; SM minimal medium; subpopulation (auxotrophy): Prototroph
Method in brief: (§1)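 Cells of a Saccharomyces cerevisiae BY4741 community, carrying four plasmids that each restored one auxotrophy and encoded a distinct fluorescent protein, were pre-grown overnight to OD600 1.0 and diluted to 0.3. A 70 µl volume was added to 384-well plates acoustically predosed with library drugs (10 µM final) and grown 24 h in minimal SM medium. After paraformaldehyde fixation, automated confocal microscopy was used, with single-auxotroph fluorescent strains for thresholds and autofluorescence correction. The abundance of each subpopulation was scored as a z-score against the vehicle-well median.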

[3] = tested on: Saccharomyces cerevisiae BY4741 SeMeCo community; assay: z-score of subpopulation abundance vs DMSO median, subpopulation auxotrophic for L; higher = larger share of this subpopulation than in DMSO controls; details: 10 µM; 24 h; SM minimal medium; subpopulation (auxotrophy): L
Method in brief: as §1

[4] = tested on: Saccharomyces cerevisiae BY4741 SeMeCo community; assay: z-score of subpopulation abundance vs DMSO median, subpopulation auxotrophic for H; higher = larger share of this subpopulation than in DMSO controls; details: 10 µM; 24 h; SM minimal medium; subpopulation (auxotrophy): H
Method in brief: as §1

[5] = tested on: Saccharomyces cerevisiae BY4741 SeMeCo community; assay: z-score of subpopulation abundance vs DMSO median, subpopulation auxotrophic for LU; higher = larger share of this subpopulation than in DMSO controls; details: 10 µM; 24 h; SM minimal medium; subpopulation (auxotrophy): LU
Method in brief: as §1

[6] = tested on: Saccharomyces cerevisiae BY4741 SeMeCo community; assay: z-score of subpopulation abundance vs DMSO median, subpopulation auxotrophic for LM; higher = larger share of this subpopulation than in DMSO controls; details: 10 µM; 24 h; SM minimal medium; subpopulation (auxotrophy): LM
Method in brief: as §1

[7] = tested on: Saccharomyces cerevisiae BY4741 SeMeCo community; assay: z-score of subpopulation abundance vs DMSO median, subpopulation auxotrophic for HU; higher = larger share of this subpopulation than in DMSO controls; details: 10 µM; 24 h; SM minimal medium; subpopulation (auxotrophy): HU
Method in brief: as §1

[8] = tested on: Saccharomyces cerevisiae BY4741 SeMeCo community; assay: z-score of subpopulation abundance vs DMSO median, subpopulation auxotrophic for UM; higher = larger share of this subpopulation than in DMSO controls; details: 10 µM; 24 h; SM minimal medium; subpopulation (auxotrophy): UM
Method in brief: as §1

[9] = tested on: Saccharomyces cerevisiae BY4741 SeMeCo community; assay: z-score of subpopulation abundance vs DMSO median, subpopulation auxotrophic for HL; higher = larger share of this subpopulation than in DMSO controls; details: 10 µM; 24 h; SM minimal medium; subpopulation (auxotrophy): HL
Method in brief: as §1

[10] = tested on: Saccharomyces cerevisiae BY4741 SeMeCo community; assay: z-score of subpopulation abundance vs DMSO median, subpopulation auxotrophic for HLU; higher = larger share of this subpopulation than in DMSO controls; details: 10 µM; 24 h; SM minimal medium; subpopulation (auxotrophy): HLU
Method in brief: as §1

[11] = tested on: Saccharomyces cerevisiae BY4741 SeMeCo community; assay: z-score of subpopulation abundance vs DMSO median, subpopulation auxotrophic for HLM; higher = larger share of this subpopulation than in DMSO controls; details: 10 µM; 24 h; SM minimal medium; subpopulation (auxotrophy): HLM
Method in brief: as §1

[12] = tested on: Saccharomyces cerevisiae BY4741 SeMeCo community; assay: z-score of subpopulation abundance vs DMSO median, subpopulation auxotrophic for HUM; higher = larger share of this subpopulation than in DMSO controls; details: 10 µM; 24 h; SM minimal medium; subpopulation (auxotrophy): HUM
Method in brief: as §1

[13] = tested on: Saccharomyces cerevisiae BY4741 SeMeCo community; assay: z-score of subpopulation abundance vs DMSO median, subpopulation auxotrophic for LUM; higher = larger share of this subpopulation than in DMSO controls; details: 10 µM; 24 h; SM minimal medium; subpopulation (auxotrophy): LUM
Method in brief: as §1

[14] = tested on: Saccharomyces cerevisiae BY4741 SeMeCo community; assay: z-score of subpopulation abundance vs DMSO median, subpopulation auxotrophic for HLUM; higher = larger share of this subpopulation than in DMSO controls; details: 10 µM; 24 h; SM minimal medium; subpopulation (auxotrophy): HLUM
Method in brief: as §1

[15] = tested on: Saccharomyces cerevisiae BY4741 SeMeCo community; assay: z-score of subpopulation abundance vs DMSO median, subpopulation auxotrophic for U; higher = larger share of this subpopulation than in DMSO controls; details: 10 µM; 24 h; SM minimal medium; subpopulation (auxotrophy): U
Method in brief: as §1

[16] = tested on: Saccharomyces cerevisiae BY4741 SeMeCo community; assay: z-score of subpopulation abundance vs DMSO median, subpopulation auxotrophic for HM; higher = larger share of this subpopulation than in DMSO controls; details: 10 µM; 24 h; SM minimal medium; subpopulation (auxotrophy): HM
Method in brief: as §1

SMILES	mean cell size [1]	z-score of prototroph abundance [2]	z-score of subpopulation abundance [3]	z-score of subpopulation abundance [4]	z-score of subpopulation abundance [5]	z-score of subpopulation abundance [6]	z-score of subpopulation abundance [7]	z-score of subpopulation abundance [8]	z-score of subpopulation abundance [9]	z-score of subpopulation abundance [10]	z-score of subpopulation abundance [11]	z-score of subpopulation abundance [12]	z-score of subpopulation abundance [13]	z-score of subpopulation abundance [14]	z-score of subpopulation abundance [15]	z-score of subpopulation abundance [16]
C#CCN[C@@H]1CCc2ccccc21 [Rasagiline]	12.26 ± 0.11	0.01	-0.1	-0.48	0.78	-0.61	0	0.58	-0.5	-0.13	-0.17	-0.36	0.07	0.12	–	–
N=C(N)NC(=O)c1nc(Cl)c(N)nc1N [Amiloride HCl dihydrate]	–	1.39	0.68	0.83	-3.52	2.66	–	-3.7	0.71	-1.34	0.23	-1.45	-1.62	-0.95	-3.02	–
COC(=O)C1=C(C)NC(C)=C(C(=O)OC(C)(C)CN(C)CCC(c2ccccc2)c2ccccc2)C1c1cccc([N+](=O)[O-])c1 (stereo not given) [Lercanidipine]	12.1 ± 0.16	-0.62	1.24	2.07	0.17	0.9	0.16	–	–	0.93	1.04	0.23	0.13	–	-0.86	0.81
NC(=O)OCC(COC(N)=O)c1ccccc1 [Felbamate]	–	1.19	-0.15	–	-0.71	-1.27	-0.73	-0.58	-0.42	-1.23	-1.16	-0.71	-0.77	-0.68	–	-1.32
CC1(C)S[C@@H]2[C@H](NC(=O)[C@H](N)c3ccccc3)C(=O)N2[C@H]1C(=O)O [Ampicillin Trihydrate]	12.4 ± 0.33	0.28	0.35	0.41	-0.05	0.29	–	-0.18	–	-0.22	0.52	0.13	0.23	-0.25	-0.13	-0.06
CCCCCCCCN=c1ccn(CCCCCCCCCCn2ccc(=NCCCCCCCC)cc2)cc1 [Octenidine Dihydrochloride]	9.029 ± 0.063	-16.1	3.6	13.2	14.2	–	23.6	13.5	20	5.94	27.7	26.9	13.8	58.5	–	6.33
COc1cccc2c1C(=O)c1c(O)c3c(c(O)c1C2=O)C[C@@](O)(C(=O)CO)C[C@@H]3O[C@H]1C[C@H](N)[C@H](O[C@@H]2CCCCO2)[C@H](C)O1 [Pirarubicin]	12.3 ± 0.17	2.14	0.11	-1.05	–	-3.84	4	-3.46	0.37	2.71	-1.27	-1.83	-0.26	1.36	5.25	-5.17
C[n+]1ccccc1/C=N/O [Pralidoxime chloride]	11.9 ± 0.062	-0.28	–	-1.61	0.11	0.17	0.45	1.18	-0.65	-0.43	-0.4	0.39	0.34	-0.34	1.25	–
